CHT block: human CHT choline transport inhibition; B-score at 10 µM; CHT-expressing cells, membrane potential dye, choline response; active compounds read low; hit rate 0.86% among 310,000; Q9GZV3;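 active = B-score over 3 SD under the library average, and starting fluorescence ratio not unusually high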;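 note: choline stimulus applied at its EC90 after an EC20 pre-addition; B-score computed on integrated fluorescence ratio after choline addition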
MEKK2wt PB1 HTS: raises or lowers MEK5 binding to wildtype human MEKK2 PB1 domain; bead flow cytometry, Alexa488-MEK5 binding to MEKK2 WT; actives lie on both sides; Q9Y2U5; binding response (% of control), % at 10 µM; hit rate 1.1% among 290,000; in the data active = binding response below about 67% or above about 130%
CHT allo act: allosterically activates the human high affinity choline transporter; CHT-expressing cells, membrane potential dye, choline EC20; active compounds read high; LV-AA mutant CHT in HEK293 cells; Q9GZV3; hit rate 0.49% among 310,000; AID 488977; B-score at 10 µM;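 active = initial fluorescence not abnormally high and integrated response B-score, plate-corrected, over 3 SD above library mean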
MEKK2 mut-MEK5: signal of MEK5 binding to mutant human MEKK2 PB1 domain; bead flow cytometry, Alexa488-MEK5 binding to MEKK2 mutant; AID 1530; percent response, % at 10 µM; hit rate 0.35% among 290,000; in the data active = percent response above about 24%, passing the limit was not always enough
Mot1-301 SUMO: inhibitors of SUMOylation pathway: yeast Mot1-301 growth rescue; hit rate 1% among 320,000; S. cerevisiae Mot1-301 growth rescue, ATP luminescence, 38.5C; percent above DMSO median, 100 means doubled; growth rescue, % at 18.8 µM; AID 2716;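 active = every valid replicate shows activation above 250% relative to neutral control wells; inactive = the rest, any valid replicate at or below 250%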;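 note: OY570 slx delta 5 strain wells were the positive control but not used for scaling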
MEKK3 PB1 HTS: modulators (inhibitors or enhancers) of MEK5 binding to human MEKK3 PB1 domain; hit rate 1.4% among 290,000; Q99759; bead-based flow cytometry, Alexa488-MEK5 binding to MEKK3; actives lie on both sides; 0 = blocked by unlabeled MEK5, 100 = vehicle; binding response (% of control), % at 10 µM;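 active = binding response more than 3 SD above or below the average of its plate-row segment, actives on both sides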;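 note: Alexa488 bead fluorescence after subtracting the streptavidin-only scavenger bead signal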
Target sequence (Q99759 whole entry, looked up, the tested form may be a part): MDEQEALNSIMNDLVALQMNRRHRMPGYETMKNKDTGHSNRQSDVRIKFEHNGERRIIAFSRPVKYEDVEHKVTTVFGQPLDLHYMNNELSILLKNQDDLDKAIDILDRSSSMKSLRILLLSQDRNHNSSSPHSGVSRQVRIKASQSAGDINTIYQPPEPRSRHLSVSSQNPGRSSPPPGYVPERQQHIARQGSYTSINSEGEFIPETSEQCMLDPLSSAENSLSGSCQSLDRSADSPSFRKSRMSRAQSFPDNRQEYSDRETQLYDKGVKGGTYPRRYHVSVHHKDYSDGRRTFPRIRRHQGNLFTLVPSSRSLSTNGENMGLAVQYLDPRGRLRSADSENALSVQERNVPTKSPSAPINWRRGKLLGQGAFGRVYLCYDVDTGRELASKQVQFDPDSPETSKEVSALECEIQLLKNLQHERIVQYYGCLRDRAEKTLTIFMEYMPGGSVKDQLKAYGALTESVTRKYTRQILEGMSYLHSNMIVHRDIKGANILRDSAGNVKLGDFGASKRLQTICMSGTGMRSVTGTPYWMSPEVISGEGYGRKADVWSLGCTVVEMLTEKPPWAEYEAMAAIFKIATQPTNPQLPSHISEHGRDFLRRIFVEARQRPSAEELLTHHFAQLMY
CHT act confirm: human CHT activation, confirmatory screen | shares compounds with CHT allo act | CHT-expressing cells, membrane potential dye fluorescence (FDSS); % of choline EC20–EC90 response window; HEK293 expressing CHT LV-AA mutant; choline added at its EC20 | activation, % at 10 µM | hit rate 91% among 2,500 | AID 504833;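 active = primary screen active, with duplicate mean activation above negative control mean plus 3 SD, cut at about 11% in these data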
HEK293 MP dye: CHT activator counter-screen hit in parental HEK293 cells; shares compounds with CHT allo act; membrane potential dye fluorescence (FDSS); measured after EC20 choline addition; ratio readout change at 10 µM, hits read low; hit rate 62% among 2,500;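 active = duplicate-averaged ratio beyond 3 SD from buffer wells, up or down, though filed actives are nearly all decreases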
* marks the source's active call; other numbers are inactive results; i = inactive; nt = not tested or not shown. Sampled rows, rich in hits. Any-hit rate of the full collection: about 4.1%.

SMILES	CHT block	MEKK2wt PB1 HTS	CHT allo act	MEKK2 mut-MEK5	Mot1-301 SUMO	MEKK3 PB1 HTS	CHT act confirm	HEK293 MP dye
COc1ccc(Cl)cc1NC(=O)CN(C)C(=O)c1cc(-c2ccncc2)nc2ccccc12	i	nt	7.75*	nt	3.8	nt	49.3*	i
CCCCn1cnc2sc3c(c2c1=N)CCCC3	i	101.0	i	-1.0	1.2	95.0	53.1*	-41.3*
Cc1c2c(n3c(nc4ccccc43)c1C#N)N(CCN1CCOCC1)CC2	i	89.0	7.86*	-12.0	2.3	98.0	53.7*	-46.1*
Cc1cc(C[n+]2ncsc2N)c2ncccc2c1	i	108.0	i	6.0	-10.9	102.0	73.2*	-23.4*
COc1ccc([N+](=O)[O-])cc1C(=O)NC1CCN(Cc2ccccc2)CC1	i	nt	6.87*	nt	14.4	nt	45.6*	-42.6*
N=c1c(C(=O)NCc2ccc(F)cc2)cc2c(=O)n3ccccc3nc2n1Cc1cccnc1	i	99.0	i	4.0	-1.0	102.0	nt	nt
COC(=O)c1cc(C(=O)N2CCN(c3ccccc3OC)CC2)cc([N+](=O)[O-])c1	i	88.0	6.77*	-13.0	27.2	99.0	13.0*	i
CCN(CC)CCn1c(=N)n(CC(O)COc2ccccc2)c2ccccc21 (configuration not stated)	i	95.0	7.25*	-2.0	13.1	92.0	21.1*	i
Cc1ccc(S(=O)(=O)Nc2ccc(C(=O)N3CCCC3)cc2)cc1	i	97.0	i	0.0	1.6	97.0	nt	nt
Cc1cc(C[n+]2cc(Cl)ccc2N)c2ncccc2c1	i	92.0	15.8*	-11.0	-6.1	90.0	45.6*	-39*
N#Cc1c(Nc2cccc(F)c2)sc2c(O)cc(=O)[nH]c12	i	95.0	i	-2.0	67.2	105.0	nt	nt
CCCCn1c(CN(C)Cc2ccccc2)nc2c1c(=O)n(C)c(=O)n2C	i	97.0	6.59*	-2.0	183.5	94.0	0.2	i
CC(=O)C1=C(c2ccccc2)NC(=O)NC1c1ccccc1OCC#N (configuration not stated)	i	nt	i	nt	0.1	nt	nt	nt
N=c1c2c3c(sc2ncn1CCN1CCOCC1)CCCCC3	i	103.0	i	3.0	-13.9	97.0	68.6*	-32.3*
COC(=O)c1cc2c(=O)n3ccccc3nc2n(Cc2cccnc2)c1=N	i	101.0	6.8*	5.0	28.2	96.0	40.2*	-55*
CCOc1cc(-c2sc(Nc3cc(C)ccc3OC)n[n+]2-c2ccccc2)ccc1OC	i	nt	i	nt	-19.4	nt	43.8*	i
O=c1cc(-c2ccccc2)oc2ccc(O)cc12	i	104.0	i	1.0	-1.2	102.0	nt	nt
O=C(COC(=O)c1cc([N+](=O)[O-])ccc1N1CCOCC1)Nc1ccc(Cl)cc1	i	103.0	i	8.0	-13.9	101.0	nt	nt
COc1ccc(-c2nc(CN3CCC(C(=O)NC4CCN(Cc5ccccc5)CC4)CC3)c(C)o2)cc1OC	i	120.0	7.55*	11.0	-9.2	103.0	59.7*	-50.7*
CCOc1ccc(C(C)=O)cc1CSC(=N)N	i	106.0	i	1.0	-6.7	103.0	12.6*	-45.4*
COc1ccc(-c2nc(CSCC(=O)NC3CCN(Cc4ccccc4)CC3)c(C)o2)cc1OC	i	109.0	i	2.0	10.5	102.0	nt	nt
CCC(=O)Nc1ccccc1C(=O)C(=O)Nc1ccccc1	i	100.0	i	-2.0	4.2	99.0	nt	nt
COc1cc(C(=O)N2CCCN(c3nc4cc(C)ccc4cc3C#N)CC2)cc(OC)c1OC	i	94.0	i	-2.0	-5.2	102.0	nt	nt
CC(C)C[C@H](NC(=O)c1nc[nH]c1C(=O)NCC(=O)OCc1ccccc1)C(=O)OCc1ccccc1	i	89.0	i	-6.0	23.6	98.0	nt	nt
Cc1cc(NCCCn2ccnc2)n2nc(C)c(-c3ccccc3)c2n1	i	98.0	8.46*	1.0	-6.9	88.0	47.3*	-56.7*
SMILES	CHT block	MEKK2wt PB1 HTS	CHT allo act	MEKK2 mut-MEK5	Mot1-301 SUMO	MEKK3 PB1 HTS	CHT act confirm	HEK293 MP dye
O=C(COc1ccc(S(=O)(=O)N2CCOCC2)cc1)NCc1ccccn1	i	108.0	i	7.0	-0.6	104.0	nt	nt
Cc1ccc(OCC(=O)NNC(=O)CCc2ccccc2)c(Br)c1	i	93.0	i	-1.0	14.6	99.0	nt	nt
CCC1=Nc2ccc(Br)cc2C(c2ccccc2)N1CC(=O)OC (configuration not stated)	i	110.0	11.2*	3.0	-17.1	101.0	13.6*	i
c1ccc(CN2CCN(CCN3CCn4c3nc3ccccc34)CC2)cc1	i	111.0	i	5.0	112.0	109.0	27.0*	i
CN(C)CCNC(=O)C(=O)NCC1OCCCN1S(=O)(=O)c1cccs1 (configuration not stated)	i	95.0	i	-2.0	-17.3	93.0	nt	nt
Cc1ccc(OCc2nc(C#N)c(NCc3ccc4c(c3)OCO4)o2)cc1	i	103.0	7.47*	2.0	12.2	108.0	30.4*	i
Cc1cccc(C(=O)Nc2scc(-c3ccc(Br)cc3)c2C(=O)O)c1	i	nt	i	nt	-1.1	nt	nt	nt
CC(C)N(C(=O)COC(=O)[C@@H]1CC(O)CN1S(=O)(=O)c1ccc(C(C)(C)C)cc1)C(C)C (some centres not stated)	i	107.0	7.15*	3.0	-3.1	103.0	8.5	i
CCOc1ccc(N2C(=O)c3cccnc3C2=O)cc1	i	105.0	i	7.0	1.8	102.0	nt	nt
N#CC1=C(N)Oc2cc(N)ccc2C1c1cccc(Br)c1 (configuration not stated)	i	105.0	i	8.0	-5.9	104.0	33.6*	i
COc1cc(OC)c2ccc(=O)oc2c1C(CCN1CCCC1)c1ccc2c(c1)OCO2 (configuration not stated)	i	101.0	i	6.0	9.4	106.0	nt	nt
CCNC(=S)N/N=C/c1ccc(OCC(=O)Nc2ccc(OC)cc2)c(OC)c1	i	102.0	i	1.0	401.3	103.0	nt	nt
CCc1cc(=O)oc2cc(C)cc(OC(C)C(=O)NCCCN3CCOCC3)c12 (configuration not stated)	i	105.0	i	5.0	3.0	101.0	43.4*	-32.9*
CCN=C1S/C(=C\c2ccc(N3CCOCC3)cc2C)C(=O)N1CC	i	106.0	i	-1.0	10.5	106.0	nt	nt
O=C1CCc2cc(S(=O)(=O)NCc3ccccc3Cl)cc3c2N1CC3	i	nt	i	nt	-10.9	nt	nt	nt
